Compound activity: PubChem, several laboratories
Only some compounds are listed: those with a hit (about 4.7% of all), similar ones and a draw of the others.
FBA Mtb inh – inhibits M. tuberculosis FBA enzyme | purified M. tuberculosis FBA, fluorescence read-out | inhibition, % at 1 µM | 2.3% of 360,000 active; in the data active = inhibition above about 27%;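 note: 0% = vehicle and 100% = reference inhibitor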
Target sequence (P9WQA3 whole entry, looked up): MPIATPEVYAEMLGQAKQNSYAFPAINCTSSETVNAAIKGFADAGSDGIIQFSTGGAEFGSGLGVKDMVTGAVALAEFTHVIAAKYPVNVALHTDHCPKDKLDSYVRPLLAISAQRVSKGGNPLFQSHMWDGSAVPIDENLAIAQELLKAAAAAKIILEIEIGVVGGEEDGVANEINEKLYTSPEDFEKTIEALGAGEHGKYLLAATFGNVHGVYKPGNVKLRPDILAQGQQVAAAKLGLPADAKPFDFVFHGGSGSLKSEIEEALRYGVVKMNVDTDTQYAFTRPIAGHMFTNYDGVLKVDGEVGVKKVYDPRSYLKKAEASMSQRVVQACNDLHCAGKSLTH
GDH-TPI inh – counter-screen for M. tuberculosis FBA inhibitors: GDH-TPI coupled enzymes | GDH-TPI coupled enzyme counterscreen, NADH absorbance | inhibition, % at 4.8 µM | 1.2% of 360,000 active;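 note: 0% = DMSO wells and 100% = wells lacking the enzyme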
SARS 3CLpro inh – SARS-CoV 3CLpro protease inhibition; inhibition, % at 6 µM; AID 1706; recombinant SARS-CoV 3CLpro, quenched FRET peptide cleavage; P0C6X7; 0.14% of 290,000 active; in the data active = inhibition above about 12%
RecA intein inh – inhibitors of M. tuberculosis RecA intein splicing; P9WHJ3; cell-free RecA intein splicing, fluorescence; inhibition, % (test concentration not listed); 0.75% of 290,000 active; in the data active = inhibition above about 30%;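 note: 0% = vehicle wells and 100% = reference inhibitor control wells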
VHR inh abs – inhibitors of human VHR1 phosphatase (DUSP3); AID 1654; recombinant VHR phosphatase, pNPP absorbance; 0.52% of 290,000 active; inhibition, % at 13.3 µM; in the data active = inhibition above about 50%
Target sequence (P51452 whole entry, looked up): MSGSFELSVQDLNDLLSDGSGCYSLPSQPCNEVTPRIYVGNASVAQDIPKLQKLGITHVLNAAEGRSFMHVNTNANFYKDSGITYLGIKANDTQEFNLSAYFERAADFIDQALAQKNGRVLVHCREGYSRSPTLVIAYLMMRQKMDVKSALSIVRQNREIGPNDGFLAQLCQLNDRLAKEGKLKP
CCHFV vOTU inh – CCHFV vOTU protease inhibition; 0.55% of 370,000 active; inhibition, % at 11.5 µM; Pep-AMC fluorescence; note: 0% = vehicle wells with enzyme and 100% = no enzyme wells
The depositor's hits bear a star; x = no result shown; + = active, no number. Cut-off read from the data, not from the text of the source, unless noted: active = inhibition above about 30%; inactive = the rest.

SMILES	FBA Mtb inh	GDH-TPI inh	SARS 3CLpro inh	RecA intein inh	VHR inh abs	CCHFV vOTU inh
Fc1ccc(Cn2ccc3ccc(-c4ccc5ccn(Cc6ccc(F)cc6F)c5c4)cc32)c(F)c1	x	x	x	x	x	21
CCOC(=O)c1[nH]c2ccc(OC)cc2c1NC(=O)NC(C)C	35*	2	-1	-3	13	-23
C/C(CC(=O)N1CCN(C=O)CC1)=N\NC(=O)c1ccc(Cl)cc1	2	6	3	3	1	13
O=C(NCc1ccccc1Cl)c1ccc(CSc2nc3ccncc3[nH]2)cc1	150*	-1	0	-1	5	4
COc1ccc(NC(=O)C2(C)CCN2C)cc1OC (stereo unspecified)	-5	6	x	x	x	4
Cc1nc2ccc(-c3nc4ccc(N)cc4[nH]3)cc2[nH]1	+	4	-6	4	24	-237
C=CCN1C(=O)[C@]2(OCCC=C[C@H]2C)c2cc(OC)ccc21	x	x	x	x	x	6
OC[C@H]1O[C@@H](c2nc(-c3ccc(CN4CCOCC4)cc3)no2)[C@H](O)[C@@H](O)[C@H]1O	2	-3	x	x	x	-4
COCCCNC(=O)c1ccc2c(c1)ncn2-c1ccc(C)cc1C	150*	1	-3	2	17	-9
O=S(=O)(O)c1ccc(N2N=C(c3ccccc3)CC2c2ccccc2)cc1 (stereo unspecified)	+	18	3	-160	-3	-295
COc1ccc(C(=O)ON=C(C)c2nccs2)cc1	0	7	x	x	x	2
O=C(CNC(=O)c1cccs1)N=Nc1c(O)[nH]c2ccc([N+](=O)[O-])cc12	-2	34*	-10	16	13	29
Cc1ccc(-c2cn3cccnc3n2)cc1NC(=O)c1cccs1	+	18	3	-5	3	-252
C[C@@H]1CN([C@H](C)CO)C(=O)c2cc(C#CC3CCCCC3)cnc2O[C@H]1CN(C)Cc1cccnc1	2	12	x	x	x	-10
CN(Cc1cnc2nc(N)nc(N)c2n1)c1ccc(C(=O)NC(CCC(=O)O)C(=O)O)cc1C(F)(F)F (stereo unspecified)	33*	21	x	x	x	-12
O=[N+]([O-])c1ccc(Cl)c(-c2ccc(/C=N/n3cnnc3)o2)c1	1	53*	-2	8	18	3
COc1ccc2c(C(=O)NCCCCO)c(-c3ccc(S(C)(=O)=O)cc3)sc2c1	+	20	x	x	x	-223
CCOCCC(=O)Nc1ccc2c(c1)c(=O)n(C)n2CC=C(C)C	+	12	x	x	x	-112
O=C(N/N=C/c1cc([N+](=O)[O-])ccc1O)c1c[nH]c2ccccc12	-5	39*	0	-3	8	10
Cc1ccc(-c2cc(C(=O)NN=Cc3sccc3C)[nH]n2)cc1C	x	x	x	x	x	7
COc1ccc(/C=C(/C#N)C(=O)Nc2ccc(O)cc2)cc1C(=O)O	-6	23	6	45*	23	-6
Cc1cc(N2CCOCC2)nc2ccc(NC(=O)CCC(=O)N3CCC(C)CC3)cc12	54*	0	-1	-3	26	-53
O=c1oc2ccccc2c(O)c1C(c1ccc([N+](=O)[O-])cc1)c1c(O)c2ccccc2oc1=O	-3	11	11	28	15	22
O=C(/C=C/c1ccco1)Oc1cc(Br)cc(/C=N/NC(=O)c2ccccc2O)c1	3	43*	4	-2	3	13
NC(=O)CN1C(=O)C(O)(CC(=O)/C=C\C=C\c2ccccc2)c2ccccc21 (stereo unspecified)	0	34*	-4	-6	14	-3
SMILES	FBA Mtb inh	GDH-TPI inh	SARS 3CLpro inh	RecA intein inh	VHR inh abs	CCHFV vOTU inh
Cc1cccc(OCC(=O)NCCNC(=O)c2ccncc2)c1	1	8	-4	-3	60*	11
O=C(NCC1CCCO1)c1ccc2c(c1)N(Cc1ccc(Cl)cc1)CCS2 (stereo unspecified)	132*	12	x	x	x	-93
CC(=O)N1CCN(Cc2cc(=O)oc3ccc4ccccc4c23)CC1	4	x	x	x	x	10
CCOC(=O)C1=C(c2ccccc2)Nc2ncnn2C1c1ccc(C(=O)O)cc1 (stereo unspecified)	-1	5	-4	1	40	2
COc1ccc([C@@H]2CC=C(C(=O)O)[C@H](c3ccc(F)cc3)N2S(=O)(=O)c2ccc(Cl)cc2)cc1	1	0	x	x	x	13
N=C1SCC(=O)N1c1ncc(Cc2ccc(F)cc2)s1	1	31*	5	7	44	-1
CNc1cncc(-c2cnn(CC(C)C)c2)n1	+	20	x	x	x	-285
O=C(c1cccc([N+](=O)[O-])c1)N1CCCN(C(=O)c2cccc([N+](=O)[O-])c2)CC1	1	7	8	0	5	-9
O=C1c2nc3cc(-c4ccco4)[nH]n3c(=O)c2CN1C1CCCCC1	129*	-1	1	2	-4	-62
COc1ccc(C(=O)C2CCCN(C3CSCCSC3)C2)c(OC)c1 (stereo unspecified)	1	7	6	3	57*	-9
COc1ccccc1NC(=O)CSc1nccc(-c2ccco2)n1	-2	11	x	x	x	17
CC1SC(c2ccc(Cl)cc2Cl)NC1=O (stereo unspecified)	6	9	0	4	57*	8
CCn1cc(C(=O)NCCCOC)c(=O)c2cc(S(=O)(=O)N(C)C3CCCCC3)ccc21	-1	8	1	5	8	4
Cc1cc(C)cc(-n2c(N)c(C(=O)Nc3c(C)n(C)n(-c4ccccc4)c3=O)c3nc4ccccc4nc32)c1	0	5	2	3	10	1
O=C(CSc1nnc(-c2cccnc2)n1-c1ccccc1)Nc1ccc2c(c1)OCCO2	x	x	x	x	x	-2
CCc1nc2ccc(C(=O)NCCCN3CCCC3=O)cn2c1N(CC)Cc1cccc(Br)c1	-3	-8	x	x	x	11
CCn1c(N)c(C(N)=O)sc1=S	-1	12	-7	-3	-5	6
O=C(N/N=C/c1ccc(N2CCOCC2)cc1)c1ccc(NS(=O)(=O)c2cccs2)cc1	6	35*	-1	-2	7	13
COC(=O)c1ccc(CSc2ncnc3c2sc2nc(N4CCOCC4)c4c(c23)CCCC4)o1	4	32*	-2	-1	x	2
O=C(Oc1cc2oc(=O)c3c(c2cc1Cl)CCCC3)c1cccs1	173*	10	-2	-11	-2	-286
C/C(=N\Nc1ccc(Cl)c(C(=O)O)c1)c1cccc([N+](=O)[O-])c1	-5	42*	-1	-4	1	20
Cn1c(=O)c(C(=O)COC(=O)c2cc(-c3ccco3)nc3ccccc23)c(N)n(CC2CC2)c1=O	x	x	3	-11	11	x
O=c1c2cc(N3CCOCC3)ccc2[nH]c(=S)n1CCCN1CCCC1	5	27	1	-39	20	-7
Cc1c(CC(=O)NCC(=O)N[C@H](Cc2ccccc2)C(=O)O)c(=O)oc2cc(O)ccc12	x	28	2	-74	20	-288
COc1ccc2nc(-c3ccccc3)cc(OC)c2c1	0	-6	0	4	-13	4
COc1ccc(C(=O)C[C@@H]2OC[C@H](Cc3ccccc3)N2S(=O)(=O)c2ccc(C)cc2)cc1OC	x	x	x	x	x	6
O=[N+]([O-])/C=C1/CCCCCN1	2	19	-1	x	-1	1
Cc1ccc2nc(-c3ccccc3N)[nH]c2c1	+	6	-3	-41	26	-223
